Measurements from publication PMC7819943, “Rice protein-binding microarrays: a tool to detect cis-acting elements near promoter regions in rice”.
Over roughly 68,000 sequences, “fluorescence intensity (a.u.)” has its median near 9,100; the highest 2% begin near 16,000. This is one part of a sample in which the highest values are shown more often than they occur.

molecular target: OsWRKY34 (Oryza sativa, UniProt Q0JBA9 1-250); test: protein-binding microarray (RPBM); PBS, 2% BSA, 51.3 ng/ul salmon testes DNA, 50 uM zinc acetate, 200 nM TF, 25 C, 1 h; high values mean tight binding; settings: protein: recombinant; tags: N-terminal polyhistidine and DsRed monomer fusion (pET32a); label: CyDye5-dUTP incorporated in the synthesized complementary strand; 3' TTTTT single-stranded linker to array surface; dsDNA, one strand shown
In short: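 An Axon 4000B scanner gave the binding signal as per-feature fluorescence intensity in arbitrary units. This followed washing of a custom Agilent array that had been incubated for 1 h at 25 °C with 200 nM protein in PBS, 2% BSA, salmon testes DNA and 50 µM zinc acetate. The proteins were transcription factors fused at the N-terminus to polyhistidine and DsRed, expressed in E. coli BL21-CodonPlus and purified on Ni–NTA.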

Sequence of OsWRKY34 (Q0JBA9 entry or part of it): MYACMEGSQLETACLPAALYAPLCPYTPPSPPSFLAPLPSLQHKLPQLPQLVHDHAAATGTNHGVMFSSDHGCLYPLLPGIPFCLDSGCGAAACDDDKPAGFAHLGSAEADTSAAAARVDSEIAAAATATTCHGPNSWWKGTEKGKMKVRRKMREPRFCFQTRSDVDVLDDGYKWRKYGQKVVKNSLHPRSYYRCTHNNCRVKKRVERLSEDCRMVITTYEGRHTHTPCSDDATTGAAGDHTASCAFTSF

Sequence | binding signal
GATCTCATCCCGTCCCGTCATCTGCTTCCTCTCTCGGAACCGGAGTCACCTAGTGCAG | 16900 fluorescence intensity (a.u.)
TGGGGTTCTTGTTTTTCTTTTCCGGGATCTTTGGGTGATGCGGAGTCACCTAGTGCAG | 15900 fluorescence intensity (a.u.)
ATTTCTTGGAGACCGTTGACTCCTCTCTCTCTATTTCCATCGGAGTCACCTAGTGCAG | 12400 fluorescence intensity (a.u.)
CTATTTTATAAAATCTTTGTTTATGCATACCAGCTAAATTCGGAGTCACCTAGTGCAG | 8800 fluorescence intensity (a.u.)
GAAGCCCACCCAATTCGATTTTTTGGGCCGCCCCACCTTTCGGAGTCACCTAGTGCAG | 8790 fluorescence intensity (a.u.)
GCTGCTGCTGCCGCCCGGCCGCCACCCGTGACCCGCGCCACGGAGTCACCTAGTGCAG | 8860 fluorescence intensity (a.u.)
TTTTTTCGGTGTTTTTCTTTTTGTTTCTTTTCGCTTCGCTCGGAGTCACCTAGTGCAG | 12700 fluorescence intensity (a.u.)
GGAGAGGAGTGAGGAGGGATTGTGAGGTGGGGTCGGGGTGCGGAGTCACCTAGTGCAG | 9030 fluorescence intensity (a.u.)
CCTTCTATTTTTCCGTCACATCAAATGTTTGGACACATGTCGGAGTCACCTAGTGCAG | 9670 fluorescence intensity (a.u.)
CAAGGCCCGCCCATCCGTCTCCTCACACTCTGGCACACCTCGGAGTCACCTAGTGCAG | 8580 fluorescence intensity (a.u.)
TATTGTATTGGGTTGGGCCTTTGTGGTTGTCTAATGAAGTCGGAGTCACCTAGTGCAG | 22300 fluorescence intensity (a.u.)
CTCTCGGTCGTCGGCCTCGTCCTCCGGGCCGGCATTCATCCGGAGTCACCTAGTGCAG | 8560 fluorescence intensity (a.u.)
TAACCAGAGTAAATTTTTGGCCAACTTAAGTGCTTTCATACGGAGTCACCTAGTGCAG | 9070 fluorescence intensity (a.u.)
TCATGGGAGCAATTGCGCGATGTTTTTGTTCTTAACTTTCCGGAGTCACCTAGTGCAG | 8050 fluorescence intensity (a.u.)
GTGCTGTGATTGGCCGCGCGGGATTTCCTGGGCGGGCGGGCGGAGTCACCTAGTGCAG | 15500 fluorescence intensity (a.u.)
TTATTTTCTCCACTCACTACTTGTTCGTTTAGCAATTTGTCGGAGTCACCTAGTGCAG | 8750 fluorescence intensity (a.u.)
ACGCCGTTGACTTTTTTAAACATGTTTGACTGTTCGTCTTCGGAGTCACCTAGTGCAG | 38200 fluorescence intensity (a.u.)
ACCCGAGATCTGATTCACTACCGCCGCCGGATCAAGCCACCGGAGTCACCTAGTGCAG | 8320 fluorescence intensity (a.u.)
TCCCTAAATATATGACGTTGTTGACTTTTTAAAACATTTTCGGAGTCACCTAGTGCAG | 11200 fluorescence intensity (a.u.)
CATACTGTTCCACTCGCCCTCGTTTTCTCCGCCACCGAGCCGGAGTCACCTAGTGCAG | 8450 fluorescence intensity (a.u.)
CGTCCGGCCGCGAAACCGAGCCTTCTGACCACCGCCGAAACGGAGTCACCTAGTGCAG | 8050 fluorescence intensity (a.u.)

Sequence | binding signal
TCTTGCAATCTTGATCGATAGTCTCCTCCATCTTCTTCGTCGGAGTCACCTAGTGCAG | 8680 fluorescence intensity (a.u.)
AAAAAGTCAACGGCGTCAAACATATTGAAACGGAGGGAGTCGGAGTCACCTAGTGCAG | 8240 fluorescence intensity (a.u.)
GGAGAGTAGCAGTGTGGTTGATGATGGTGTTCTTGCTACTCGGAGTCACCTAGTGCAG | 9890 fluorescence intensity (a.u.)
CAATGCACTGTTCATCTTCAGTAGTTATGTTTTCTCAGTGCGGAGTCACCTAGTGCAG | 10400 fluorescence intensity (a.u.)
TTAATTACTTCCTTTTCTTTTCTTTTCTTTTCCTTTTTTTCGGAGTCACCTAGTGCAG | 8110 fluorescence intensity (a.u.)
TGTGGCGGGGAGGGAGGGAGGGAGAAGGGGCGGCGTGTTGCGGAGTCACCTAGTGCAG | 16600 fluorescence intensity (a.u.)
CACTAGTTTTAGTTACTAACTTATGGCTCTTGTGCTATCACGGAGTCACCTAGTGCAG | 8070 fluorescence intensity (a.u.)
GGCCTCACTATCGTCGACTCCTCCACTCCGGGGACTGCCGCGGAGTCACCTAGTGCAG | 10000 fluorescence intensity (a.u.)
ATGTTTGACGCCGTTGATATTTTAGCACATGTTTGACTGTCGGAGTCACCTAGTGCAG | 11400 fluorescence intensity (a.u.)
TTTTAGCACATGTTGACCGTTCGTCTTATTCAAAAAATTTCGGAGTCACCTAGTGCAG | 9160 fluorescence intensity (a.u.)
TTCGTTGTTGGTGGTGGTGGCGGGCGGAAGATGCGGTTGCCGGAGTCACCTAGTGCAG | 10000 fluorescence intensity (a.u.)
GAATCTGCTTCTCATTCTTTTTTTCTTGCTGATCATCATGCGGAGTCACCTAGTGCAG | 10200 fluorescence intensity (a.u.)
TTTCTACACCCTGTAGATCCTTGGACCCACATGCAGACCACGGAGTCACCTAGTGCAG | 8730 fluorescence intensity (a.u.)
ACCGTTGACTTTTTAGCACATGATTGATCGTTCGTTTTATCGGAGTCACCTAGTGCAG | 33800 fluorescence intensity (a.u.)
TTTTCCTTAGTCAAAGTTATATATGTTTGACTAAATTTATCGGAGTCACCTAGTGCAG | 18000 fluorescence intensity (a.u.)
TGTTTGACATCGTTGACTTTTTAACACATGTTTCACTGTTCGGAGTCACCTAGTGCAG | 36000 fluorescence intensity (a.u.)
GTGGGTCCACTTGCTACACATACCACCCCACTTAAACTTTCGGAGTCACCTAGTGCAG | 8640 fluorescence intensity (a.u.)
CACCTTGACTCAGCGTGGTTGACTCTAGTCAACTTGTCACCGGAGTCACCTAGTGCAG | 10400 fluorescence intensity (a.u.)
GTTTTACACTATTCACGTTCAACGTTTGACCGTTCGTCTTCGGAGTCACCTAGTGCAG | 13400 fluorescence intensity (a.u.)
CATTACCGCCACCTTCGATGCCGCCGCCTGCCGCTACCCGCGGAGTCACCTAGTGCAG | 8580 fluorescence intensity (a.u.)
ATTCAGTGGATCCTGCTGCTCAAACTTTGCTGACTGAATTCGGAGTCACCTAGTGCAG | 8820 fluorescence intensity (a.u.)
